This note sets out measurements from PubChem BioAssay (NCATS).

Assay [1] can be described thus: qHTS of pediatric cancer cell lines to identify multiple opportunities for drug repurposing: Confirmatory screen for BT-12 cells (AID 1347112). Also: nearly all actives have a fitted effect of over 55% in size. Also: potency is read from the fitted curve at half-maximal effect. In short, it runs like this: (§1)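 Viability after 48 h compound treatment at 37C, 500-1,000 cells/well, read as ATP luminescence with CellTiter-Glo. Primary screens used 11-point (MIPE, 0.78 nM-46 µM) or 8-point (NPC, 0.59 nM-46 µM) final concentrations; follow-up screens used 11-point dilutions.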

Assay [2] is described as follows: qHTS of pediatric cancer cell lines to identify multiple opportunities for drug repurposing: Confirmatory screen for control Hh wild type fibroblast cells (AID 1347121). Also: nearly all actives have a fitted effect of over 70% in size. Also: potency is read from the fitted curve at half-maximal effect. In short, it runs like this: as §1
(In general: In qHTS, concentration-response curves come from the screen itself.)

Assay [3] can be described thus: qHTS of pediatric cancer cell lines to identify multiple opportunities for drug repurposing: Confirmatory screen for U-2 OS cells (AID 1347122). Also: nearly all actives have a fitted effect of over 65% in size. Also: potency is read from the fitted curve at half-maximal effect. In short, it runs like this:
as §1

Assay [4] can be described thus: qHTS of pediatric cancer cell lines to identify multiple opportunities for drug repurposing: Confirmatory screen for OHS-50 cells (AID 1347128).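 Also: compound exposure lasted 48 h at 37 degrees C; nearly all actives have a fitted effect of over 55% in size.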 Also: potency is read from the fitted curve at half-maximal effect. In short, it runs like this: as §1
A short description of assay [5]: qHTS of pediatric cancer cell lines to identify multiple opportunities for drug repurposing: Confirmatory screen for SK-N-SH cells (AID 1347129). Also: nearly all actives have a fitted effect of over 60% in size. Also: potency is read from the fitted curve at half-maximal effect. In a few lines: as §1
A short description of assay [6]: qHTS of pediatric cancer cell lines to identify multiple opportunities for drug repurposing: Confirmatory screen for SK-N-MC cells (AID 1347111).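 Also: potency is read from the fitted curve at half-maximal effect; cells exposed to compound for 48 h before the readout; nearly all actives have a fitted effect of over 70% in size.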 In a few lines:
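SK-N-MC cells at 500-1,000 cells/well in growth media were pre-incubated 5 h, then exposed to compounds at 11-point dilutions for 48 h at 37 degrees C, 5% CO2. Viability was read as CellTiter-Glo luminescence.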

Assay [7] is described as follows: qHTS of pediatric cancer cell lines to identify multiple opportunities for drug repurposing: Confirmatory screen for LAN-5 cells (AID 1347113). Also: nearly all actives have a fitted effect of over 65% in size. Also: potency is read from the fitted curve at half-maximal effect. In a few lines:
as §1

Assay [8] in a line: qHTS of pediatric cancer cell lines to identify multiple opportunities for drug repurposing: Confirmatory screen for DAOY cells (AID 1347114). Also: nearly all actives have a fitted effect of over 65% in size. Also: potency is read from the fitted curve at half-maximal effect. In short, it runs like this: (§2)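 Viability measured as metabolically active cells via CellTiter-Glo luminescence following 48 hours of compound exposure, 11-point dilutions in confirmatory testing. 500-1,000 cells/well plated 5 hours before dosing; controls were DMSO and 2.3 µM bortezomib.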

Assay [9] in a line: qHTS of pediatric cancer cell lines to identify multiple opportunities for drug repurposing: Confirmatory screen for NB-EBc1 cells (AID 1347115). Also: nearly all actives have a fitted effect of over 45% in size. Also: potency is read from the fitted curve at half-maximal effect. In a few lines:
as §1

Assay [10] can be described thus: qHTS of pediatric cancer cell lines to identify multiple opportunities for drug repurposing: Confirmatory screen for SJ-GBM2 cells (AID 1347116). Also: nearly all actives have a fitted effect of over 60% in size. Also: potency is read from the fitted curve at half-maximal effect. In a few lines:
as §2

A short description of assay [11]: qHTS of pediatric cancer cell lines to identify multiple opportunities for drug repurposing: Confirmatory screen for BT-37 cells (AID 1347117). Also: nearly all actives have a fitted effect of over 55% in size. Also: potency is read from the fitted curve at half-maximal effect. In a few lines:
as §1

Assay [12] in a line: qHTS of pediatric cancer cell lines to identify multiple opportunities for drug repurposing: Confirmatory screen for TC32 cells (AID 1347118). Also: potency is read from the fitted curve at half-maximal effect; nearly all actives have a fitted effect of over 65% in size. In short, it runs like this:
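Measured quantity: luminescence from CellTiter-Glo, reflecting metabolically active TC32 cells following 48 h of compound. Curves came straight from multi-point titrations, with 8 or 11 points in primary and 11 in confirmatory screening.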

Assay [13] can be described thus: qHTS of pediatric cancer cell lines to identify multiple opportunities for drug repurposing: Confirmatory screen for MG 63 (6-TG R) cells (AID 1347119). Also: nearly all actives have a fitted effect of over 55% in size. Also: potency is read from the fitted curve at half-maximal effect. In a few lines: as §1
Assay [14] can be described thus: qHTS of pediatric cancer cell lines to identify multiple opportunities for drug repurposing: Confirmatory screen for Rh41 cells (AID 1347123).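 Also: 48 h compound exposure; nearly all actives have a fitted effect of over 60% in size.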 Also: potency is read from the fitted curve at half-maximal effect. In short, it runs like this:
as §1

Assay [15] in a line: qHTS of pediatric cancer cell lines to identify multiple opportunities for drug repurposing: Confirmatory screen for Rh30 cells (AID 1347126). Also: nearly all actives have a fitted effect of over 55% in size. Also: potency is read from the fitted curve at half-maximal effect. In short, it runs like this:
as §1

The target in assay [16] is N-terminal Xaa-Pro-Lys N-methyltransferase 1 (Homo sapiens) (UniProt Q9BV86). The assay is described as follows: qHTS Assay for Inhibitors of N-terminal methyltransferase 1 (NTMT1): LOPAC validation of the NTMT1 SAHH-coupled ThioGlo3 Assay (AID 1347143).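 Also: SAH from peptide methylation measured as thiol fluorescence via SAHH coupling and ThioGlo3; nearly all actives have a fitted effect of over 70% in size.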 Also: potency is read from the fitted curve at half-maximal effect. In short, it runs like this: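 Recombinant human NTMT1 (125nM) was pre-incubated 1 min at room temperature with compounds over a concentration range, then a mix of 100uM SAM, 10uM SAHH and 15uM ThioGlo3 (concentrations in added reagent) was added. ThioGlo3 fluorescence (ex 340/em 450nm) after 30 min was normalized to the initial reading.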

Assay [17] is described as follows: qHTS of pediatric cancer cell lines to identify multiple opportunities for drug repurposing: Confirmatory screen for RD cells (AID 1347124). Also: potency is read from the fitted curve at half-maximal effect. In short, it runs like this: as §1
Assay [18] in a line: qHTS of pediatric cancer cell lines to identify multiple opportunities for drug repurposing: Confirmatory screen for Rh18 cells (AID 1347125). Also: nearly all actives have a fitted effect of over 55% in size. Also: potency is read from the fitted curve at half-maximal effect. In a few lines: as §1
Assay [19] is described as follows: qHTS of pediatric cancer cell lines to identify multiple opportunities for drug repurposing: Confirmatory screen for Saos-2 cells (AID 1347127). Also: nearly all actives have a fitted effect of over 60% in size. Also: potency is read from the fitted curve at half-maximal effect. In a few lines:
as §1

A further assay deals with Furin (Homo sapiens) (UniProt P09958). Nature of the assay: Furin counterscreen qHTS for Zika virus inhibitors (AID 1347149).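 Also: purified recombinant full-length human furin enzyme at 5 nM; fluorescence gain from furin cutting a BOC-RVRR-AMC peptide substrate over 15 min; top concentration of the series differs between compounds; nearly all actives have a fitted effect of over 70% in size.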 In short, it runs like this:
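Fluorogenic cleavage of BOC-RVRR-AMC (2 microM final, Km ~15 µM) was monitored (ex 340, em 450 nm) at 37C after 15 min RT preincubation of 5 nM furin with compounds in HEPES pH 7.0 buffer with CaCl2 and Triton X-100. Percent inhibition was fitted to a 4-parameter Hill curve.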
Background: A counterscreen serves to expose hits that act by an unwanted route or on another target.

Inconclusive results are not listed. Activity calls are given as the source filed them. Calls follow the shape of the dose curve; as a rule, active = well fitted curve in the direction sought with a large enough effect; inconclusive = small, poorly fitted or top-dose-only effect, or another doubt; inactive = no such curve, though single readings can be large; an effect the other way counts as inactive or inconclusive.

N-terminal Xaa-Pro-Lys N-methyltransferase 1 (Homo sapiens), sequence (Q9BV86 whole entry, looked up): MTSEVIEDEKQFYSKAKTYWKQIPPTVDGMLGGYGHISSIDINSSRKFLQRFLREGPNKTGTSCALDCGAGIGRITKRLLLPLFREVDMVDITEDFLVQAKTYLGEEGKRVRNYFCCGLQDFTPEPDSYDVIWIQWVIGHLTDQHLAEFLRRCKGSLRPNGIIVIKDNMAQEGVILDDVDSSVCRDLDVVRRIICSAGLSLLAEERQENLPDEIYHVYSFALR
Furin (Homo sapiens), sequence (P09958 whole entry, looked up): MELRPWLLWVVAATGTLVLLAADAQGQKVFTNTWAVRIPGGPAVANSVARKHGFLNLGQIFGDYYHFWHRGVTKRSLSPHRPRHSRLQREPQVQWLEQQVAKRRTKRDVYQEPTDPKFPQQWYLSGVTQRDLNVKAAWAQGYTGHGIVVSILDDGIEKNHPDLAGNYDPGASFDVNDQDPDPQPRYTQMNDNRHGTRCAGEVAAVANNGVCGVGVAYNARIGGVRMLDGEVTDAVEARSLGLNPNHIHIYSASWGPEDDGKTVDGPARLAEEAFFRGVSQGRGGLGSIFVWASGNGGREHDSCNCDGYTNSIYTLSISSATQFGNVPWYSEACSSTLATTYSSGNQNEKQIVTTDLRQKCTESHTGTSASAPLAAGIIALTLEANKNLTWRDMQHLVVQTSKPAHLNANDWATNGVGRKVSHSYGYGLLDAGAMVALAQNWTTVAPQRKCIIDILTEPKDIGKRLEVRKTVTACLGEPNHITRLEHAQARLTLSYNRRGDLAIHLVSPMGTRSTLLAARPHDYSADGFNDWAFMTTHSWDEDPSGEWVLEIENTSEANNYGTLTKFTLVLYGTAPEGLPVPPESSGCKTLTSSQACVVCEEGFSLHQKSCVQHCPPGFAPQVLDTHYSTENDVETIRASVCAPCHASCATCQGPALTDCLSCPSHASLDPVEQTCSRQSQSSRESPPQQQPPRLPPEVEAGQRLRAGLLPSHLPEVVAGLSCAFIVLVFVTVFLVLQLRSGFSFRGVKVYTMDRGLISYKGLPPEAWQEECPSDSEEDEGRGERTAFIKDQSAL

For the compound `Cn1cc(C2=C(c3cn(C4CCN(Cc5ccccn5)CC4)c4ccccc34)C(=O)NC2=O)c2ccccc21`, the Potency result in assay [1], in assay [2], in assay [3], in assay [4] and in assay [5] was “inactive” each time.

For the compound `C[C@@H]1[C@@H](CC(C[C@H]2O[C@@H]3O[C@]4(C)CC[C@@H]5[C@H](C)CC[C@@H]([C@H]2C)[C@@]35OO4)C[S+](=O)([O-])c2ccc(COC(=O)N(C)C)cc2)O[C@@H]2O[C@]3(C)CC[C@H]4[C@H](C)CC[C@@H]1[C@@]24OO3` (stereo partly drawn), the Potency in [6] was 293 nM (active); in assay [1], 657 nM (active); in assay [7], 1040 nM (active); in assay [8], 1040 nM (active); in assay [9] it was 928 nM (active); in [10], 1650 nM (active). Moreover, the Potency in [11] was 233 nM (active); in [12], 585 nM (active); in assay [13], 2330 nM (active); in assay [2], 13100 nM (active); in [14], 82.7 nM (active); in assay [15], 4650 nM (active). The Potency in assay [4] was 233 nM (active).

As to `COc1ccc(C(CN(C)C)C2(O)CCCCC2)cc1` (stereo not drawn), in assay [16], the Potency result is “inactive”.

Take `Nc1ccncc1`: the Potency entry in assay [16] was “inactive”.

In the case of `Cc1cccc(C)c1NC(=O)CN1CCCC1=O`, in assay [16], the Potency entry is “inactive”.

In the case of `Cn1c(CCCC(=O)O)nc2cc(N(CCCl)CCCl)ccc21`, the Potency in assay [6] is 3690 nM (active); in assay [9] it was 13100 nM (active); in assay [12], 4650 nM (active); in [16], 56200 nM (active). Also, the Potency entry in assay [1], in assay [7], in [10], in assay [2], in [17] and in [18] was “inactive” in each case. In addition, the Potency result in [4] and in assay [5] was “inactive” each time.

With `CCCN1CCC[C@@H]2Cc3[nH]ncc3C[C@H]21`, the Potency entry in [16] is “inactive”.

On to `C[C@H]1O[C@@H](O[C@H]2[C@@H](O)C[C@H](O[C@H]3[C@@H](O)C[C@H](O[C@H]4CC[C@@]5(C)[C@H](CC[C@@H]6[C@@H]5CC[C@]5(C)[C@@H](C7=CC(=O)OC7)CC[C@]65O)C4)O[C@@H]3C)O[C@@H]2C)C[C@H](O)[C@@H]1O`, for which the Potency in assay [6] was 131 nM (active); in assay [1], 185 nM (active); in assay [7], 233 nM (active); in assay [8], 65.7 nM (active); in assay [10], 233 nM (active); in assay [11] it was 58.5 nM (active). Further, the Potency was 82.7 nM (active) in assay [12]; 46.5 nM (active) in assay [13]; 165 nM (active) in assay [3]; 73.7 nM (active) in assay [14]; 104 nM (active) in assay [17]; 329 nM (active) in assay [15]. For the same compound, the values for the Potency in [19] and in assay [5] were 1040 nM (active) and 148 nM (active), respectively. The Potency entry with Furin (Homo sapiens) was “inactive”.

Consider `C[C@@H]1[C@@H](C(=O)C[C@H]2O[C@@H]3O[C@]4(C)CC[C@@H]5[C@H](C)CC[C@@H]([C@H]2C)[C@@]35OO4)O[C@@H]2O[C@]3(C)CC[C@H]4[C@H](C)CC[C@@H]1[C@@]24OO3`, for which the Potency was 2930 nM (active) in assay [6]; 14700 nM (active) in assay [1]; 1650 nM (active) in assay [11]; 9270 nM (active) in [12]; 928 nM (active) in assay [14]; 737 nM (active) in [17]. Moreover, the Potency in [15] was 13100 nM (active). The Potency result in assay [8], in assay [2] and in [18] was “inactive” each time.

As for `Cc1sc2c(c1C)C(c1ccc(Cl)cc1)=N[C@@H](CC(=O)OC(C)(C)C)c1nnc(C)n1-2`, the Potency entry in assay [8], in assay [10], in assay [2], in assay [3], in [14] and in assay [5] was “inactive” throughout. For the same compound, the Potency is 1310 nM (active) in assay [11] and 827 nM (active) in [12].

Consider `COc1ccccc1N1CCNCC1`, for which, in assay [16], the Potency result was “inactive”.

As for `Cc1cccc(C)c1NC1=NCCCS1`, the Potency result in assay [16] is “inactive”.

As to `C=C(C)[C@H]1Cc2c(ccc3c2O[C@@H]2COc4cc(OC)c(OC)cc4[C@@H]2C3=O)O1`, the Potency in assay [6] was 1650 nM (active); in [1], 2610 nM (active); in [7], 1170 nM (active); in assay [9], 293 nM (active); in assay [11], 2610 nM (active); in assay [12] it was 329 nM (active). For the same compound, the results for the Potency in assay [13], in assay [2] and in [4] were 32.9 nM (active), 117 nM (active) and 1470 nM (active), respectively. Moreover, the Potency entry in assay [3], in assay [17] and in assay [15] was “inactive” in each case.

Regarding `COC[C@@H](NC(C)=O)C(=O)NCc1ccccc1`, the Potency result in assay [1], in [7], in assay [9], in [11], in assay [13] and in [2] was “inactive” each time. In addition, the Potency entry in assay [18], in assay [19], in assay [4] and in [5] was “inactive” each time.

`c1ccc2c(c1)OCC(C1=NCCN1)O2` (stereo not drawn): the Potency in assay [16] is 56200 nM (active).

As for `N[C@@H](Cc1ccc(N(CCCl)CCCl)cc1)C(=O)O`, the Potency was 2610 nM (active) in [6]; 5220 nM (active) in assay [7]; 23300 nM (active) in assay [8]; 5850 nM (active) in [9]; 20800 nM (active) in assay [10]; 9270 nM (active) in assay [12]. For the same compound, the figures for the Potency in assay [13], in assay [4] and in assay [5] were 16500 nM (active), 26100 nM (active) and 18700 nM (active), respectively. Further, in assay [2], the Potency entry is “inactive”.

For `CC(C)CC(N(C)C)C1(c2ccc(Cl)cc2)CCC1` (stereo not drawn), the Potency entry in [8], in [9], in assay [14] and in assay [5] was “inactive” throughout. Besides, the Potency was 23300 nM (active) in assay [12] and 20800 nM (active) in assay [18].
